Results from PubChem BioAssay (NCI).
The panel holds about 83,000 compounds, 20% with a hit somewhere; the sample as a whole holds those more often.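 Interpretation: 100, growth as untreated; towards 0, rising growth inhibition; 0, no net growth; 0 to -100, cell death. Compounds scoring below 10 were considered active.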 Active and inactive are the calls of the source.

What was measured:
Experiment in all cases: NCI-60 one-dose screen, 48 h (100 = growth as untreated, 0 = no growth, -100 = all killed)
Conditions in all cases: 10 µM unless noted
BT-549 breast = test system: BT-549 breast
MDA-MB-435 melanoma = test system: MDA-MB-435 melanoma
SW-620 colon = test system: SW-620 colon
MCF7 breast = test system: MCF7 breast
HCT-116 colon = test system: HCT-116 colon
HCC-2998 colon = test system: HCC-2998 colon
KM12 colon = test system: KM12 colon

Measured: growth

CC[C@]12C=CCN3CC[C@@]4(c5ccc(OC)cc5N(C)[C@H]4[C@@](O)(C(=O)OC)[C@@H]1OC(=O)CCC(=O)O[C@H]1CC[C@H]4[C@@H]5CC[C@H]6CC(=O)CC[C@]6(C)[C@H]5CC[C@]14C)[C@@H]32
active: MCF7 breast 9.98% | HCT-116 colon 9.84%
inactive: BT-549 breast 11.6% | MDA-MB-435 melanoma 29.4% | SW-620 colon 21.3% | HCC-2998 colon 41.4% | KM12 colon 22.4%

O=C(O)C(C(=O)O)c1cccc2ccccc12
inactive: BT-549 breast 102% | MDA-MB-435 melanoma 102% | SW-620 colon 99.1% | MCF7 breast 98.1% | HCT-116 colon 102% | HCC-2998 colon 104% | KM12 colon 109%

CC(C)(C#N)c1cc(F)cc(C(=O)Nc2cc(Nc3ncccc3-c3ncnc4nc[nH]c34)ccc2F)c1
inactive: BT-549 breast 39.7% | MDA-MB-435 melanoma 48% | SW-620 colon 28.7% | MCF7 breast 58.1% | HCT-116 colon 19.2% | HCC-2998 colon 27.3% | KM12 colon 36%

O=C(Nc1nc2ccc(C(F)(F)F)cc2s1)c1cc(Cl)ccc1O
active: BT-549 breast -8.57% | MCF7 breast -1.08% | HCT-116 colon 4.81% | KM12 colon 8.91%
inactive: MDA-MB-435 melanoma 10.2% | SW-620 colon 12.8% | HCC-2998 colon 10.9%

CC(C)CSc1nc(Nc2ccccc2)c(C#N)c(-c2ccc(F)cc2)n1
inactive: BT-549 breast 28% | MDA-MB-435 melanoma 77.4% | SW-620 colon 55.2% | MCF7 breast 69% | HCC-2998 colon 69.1% | KM12 colon 73.2%
active: HCT-116 colon 7.9%

COc1ccc(/C=C/C(=O)Nc2ncnc3nc[nH]c23)cc1
inactive: BT-549 breast 103% | MDA-MB-435 melanoma 91.1% | SW-620 colon 110% | MCF7 breast 78.9% | HCT-116 colon 101% | HCC-2998 colon 111% | KM12 colon 95.8%

CSc1cccc(NC(=O)Nc2nc3c(C)cccc3s2)c1
inactive: BT-549 breast 119% | MDA-MB-435 melanoma 106% | SW-620 colon 113% | MCF7 breast 76.4% | HCT-116 colon 93% | HCC-2998 colon 106% | KM12 colon 107%

CCOC(=O)C1CCN(S(=O)(=O)/N=C2/NC(=O)NC2=C(Cl)Cl)CC1
inactive: MCF7 breast 16.4% | KM12 colon 12.8%
active: BT-549 breast -9.2% | MDA-MB-435 melanoma -7.61% | SW-620 colon -63.9% | HCT-116 colon 9.4% | HCC-2998 colon -10.1%

O=C(CCl)N1CCCc2ccccc21
inactive: BT-549 breast 97.1% | MDA-MB-435 melanoma 91.8% | SW-620 colon 99% | MCF7 breast 92% | HCT-116 colon 95.9% | HCC-2998 colon 96.6% | KM12 colon 90.4%

COc1ccc(C(=O)c2cc(OC)c(OC)c(OC)c2)cc1OC(=O)CCl
inactive: BT-549 breast 16.2% | SW-620 colon 29.9% | MCF7 breast 15.9% | HCT-116 colon 10.7% | HCC-2998 colon 26.3%
active: MDA-MB-435 melanoma -13.2% | KM12 colon 7.22%

CN(CCC#N)C(=O)Nc1ccccc1
inactive: BT-549 breast 102% | MDA-MB-435 melanoma 107% | SW-620 colon 103% | MCF7 breast 100% | HCT-116 colon 109% | HCC-2998 colon 108% | KM12 colon 104%

Cc1ccc(SC2c3ccc(C)cc3Oc3nc(N)c(C#N)c(N)c32)cc1 (centres undefined)
inactive: BT-549 breast 78.9% | MDA-MB-435 melanoma 91.6% | SW-620 colon 64.6% | HCT-116 colon 81.7% | HCC-2998 colon 103% | KM12 colon 96.8%
active: MCF7 breast 5.14%

O=C(/C(=C/c1ccc([N+](=O)[O-])cc1)SCc1ccccc1)c1ccc(Cl)cc1
inactive: BT-549 breast 89.2% | MDA-MB-435 melanoma 85.7% | HCT-116 colon 30.5% | HCC-2998 colon 97.3% | KM12 colon 65.6%
active: SW-620 colon 4.23% | MCF7 breast 7.72%

N#Cc1c(-c2ccc(F)cc2)nc(N=Nc2c(O)[nH]c3ccc(Cl)cc23)nc1N1CCOCC1
inactive: BT-549 breast 71.4% | MDA-MB-435 melanoma 67% | SW-620 colon 68.9% | MCF7 breast 39.9% | HCT-116 colon 21.4% | HCC-2998 colon 96.7% | KM12 colon 48.5%

C=C(C)[C@@H]1CC[C@]2(C(=O)O)CC[C@]3(C)[C@H](CC[C@@H]4[C@@]5(C)C[C@@H](CC#Cc6ccc(Cl)cc6)C(=O)C(C)(C)[C@@H]5CC[C@]43C)[C@@H]12
inactive: BT-549 breast 46.5% | MDA-MB-435 melanoma 46.6% | SW-620 colon 41.3% | MCF7 breast 36.3% | HCT-116 colon 22% | HCC-2998 colon 50.3% | KM12 colon 26.3%

CCCCn1c(=O)c(/C=C/C(=O)/C=C/c2ccc(O)c(OC)c2)cc2ccc(Cl)cc21
active: MDA-MB-435 melanoma 2.81% | HCT-116 colon -55.5% | KM12 colon 6.78%
inactive: BT-549 breast 11.4% | SW-620 colon 16.1% | MCF7 breast 46.3% | HCC-2998 colon 33.3%

Cn1nc(C(F)(F)F)c(-c2cc(C(F)(F)F)cc(C(F)(F)F)c2)c1-c1ccc(OCc2ccc(Cl)cc2)cc1O
inactive: MDA-MB-435 melanoma 11.4% | SW-620 colon 13.1%
active: BT-549 breast 2.72% | MCF7 breast 3.01% | HCT-116 colon 3.65% | HCC-2998 colon 5.78% | KM12 colon 5.04%

CC(=O)Oc1c2c(nc3c1c1ccccc1n3Cc1ccccc1)-c1ccccc1C2
inactive: BT-549 breast 104% | MDA-MB-435 melanoma 98.2% | SW-620 colon 98.8% | MCF7 breast 51.1% | HCT-116 colon 73.5% | HCC-2998 colon 87.9% | KM12 colon 88.7%

COC1=CC=CC2(OC)C3(O)CCCc4cccc(c43)N3C(=O)COC132 (centres undefined)
inactive: BT-549 breast 103% | MDA-MB-435 melanoma 103% | SW-620 colon 103% | MCF7 breast 96.3% | HCT-116 colon 89.7% | HCC-2998 colon 103% | KM12 colon 105%

O=C(/C(=C/c1ccc([N+](=O)[O-])cc1)SCc1ccc(F)cc1)c1ccc(Cl)cc1
active: SW-620 colon 1.44% | MCF7 breast -21.8% | HCT-116 colon 0.116%
inactive: BT-549 breast 84.9% | MDA-MB-435 melanoma 43.9% | HCC-2998 colon 84.3% | KM12 colon 19.5%

CCOC(=O)c1c(C)nc2c(c1N)/C(=C/c1ccccn1)C(=O)N2Cc1ccccc1
inactive: BT-549 breast 15.9% | MDA-MB-435 melanoma 11.2% | HCC-2998 colon 11.2% | KM12 colon 12.2%
active: SW-620 colon 1.97% | MCF7 breast 2.76% | HCT-116 colon -21.8%

Nn1c(SCC(=O)Nc2ccc(Cl)cc2)nnc1-c1cc(F)c(Cl)cc1Cl
inactive: BT-549 breast 114% | MDA-MB-435 melanoma 97.3% | SW-620 colon 92% | MCF7 breast 72.3% | HCT-116 colon 83.1% | HCC-2998 colon 93.2% | KM12 colon 72.8%

O=C1C(=O)c2c(nc3ccc(Br)cn23)-c2ccccc21
active: BT-549 breast -86.8% | MDA-MB-435 melanoma -94% | SW-620 colon -79.6% | MCF7 breast -54.1% | HCT-116 colon -88.9% | HCC-2998 colon -82.5% | KM12 colon -41.5%

COC(=O)c1cncc(C(=O)Nc2ccc(-n3cnc4ccccc43)cc2)c1
inactive: BT-549 breast 96.1% | MDA-MB-435 melanoma 105% | SW-620 colon 112% | MCF7 breast 84.7% | HCT-116 colon 103% | HCC-2998 colon 116% | KM12 colon 88.4%

Nc1cc(N)c(S(=O)(=O)O)cc1N=Nc1cc([N+](=O)[O-])ccc1O
inactive: BT-549 breast 105% | MDA-MB-435 melanoma 112% | SW-620 colon 108% | MCF7 breast 94.7% | HCT-116 colon 94% | HCC-2998 colon 109% | KM12 colon 106%

O=C(NC[C@H](O)CN1CCc2ccccc2C1)c1cc(NC2COC2)ncn1
inactive: BT-549 breast 97.8% | MDA-MB-435 melanoma 95.1% | SW-620 colon 93.8% | MCF7 breast 80.2% | HCT-116 colon 86.7% | HCC-2998 colon 98.8% | KM12 colon 98.1%

CCCn1c(N)c(C(N)=O)sc1=S
inactive: BT-549 breast 118% | MDA-MB-435 melanoma 109% | SW-620 colon 101% | MCF7 breast 106% | HCT-116 colon 101% | HCC-2998 colon 110% | KM12 colon 97.4%
